Measured values taken from PMC5913336, “True equilibrium measurement of transcription factor-DNA binding affinities using automated polarization microscopy”.

Molecular target: T1, Eip93f (Drosophila melanogaster, UniProt Q9VD60 752-830)
T1 sequence: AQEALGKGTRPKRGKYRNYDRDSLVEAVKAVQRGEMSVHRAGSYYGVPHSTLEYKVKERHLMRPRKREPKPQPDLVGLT
Assay: FP; 33 mM phosphate pH 7.0, 90 mM NaCl, 0.01% Tween 20, 0.1 mM DTT, 0.5% agarose; room temperature
Conditions: tags: N-GST (pGEX-6P-1, kept); dsDNA, one strand shown

| Sequence | binding signal | Kd [µM] |
| --- | --- | --- |
| CAAAGCCGAAAATCG | 1.57 Kd / Kd of best base at the position |  |
| CATAGCCGATAATCG | 12.1 Kd / Kd of best base at the position |  |
| CATAGCAGAAAATCG | 23.3 Kd / Kd of best base at the position |  |
| CATAACCGAAAATCG | 1.73 Kd / Kd of best base at the position |  |
| CGTAGCCGAAAATCG | 1.39 Kd / Kd of best base at the position |  |
| CATAGCCGAAAATAG | 1.65 Kd / Kd of best base at the position |  |
| CATATCCGAAAATCG | 1.8 Kd / Kd of best base at the position |  |
| CATAGCCGAGAATCG | 22.5 Kd / Kd of best base at the position |  |
| CATAGCCGAAAATCG |  | ~0.0145 |
| CATAGCCGAAAACCG | 1.78 Kd / Kd of best base at the position |  |
| CATAGCCCAAAATCG | 1.29 Kd / Kd of best base at the position |  |
| CATAGTCGAAAATCG | 1.92 Kd / Kd of best base at the position |  |
| CATAGCCGAATATCG | 2.21 Kd / Kd of best base at the position |  |
| CCTAGCCGAAAATCG | 1.59 Kd / Kd of best base at the position |  |
| CATAGCCGAAAATGG | 1.42 Kd / Kd of best base at the position |  |
| CATTGCCGAAAATCG | 1.02 Kd / Kd of best base at the position |  |
| CATAGCCGCAAATCG | 20 Kd / Kd of best base at the position |  |
| CATGGCCGAAAATCG | 1.39 Kd / Kd of best base at the position |  |
| CACAGCCGAAAATCG | 1.26 Kd / Kd of best base at the position |  |
| CATAGCCGAAAATCT | 1.07 Kd / Kd of best base at the position |  |

| Sequence | binding signal | Kd [µM] |
| --- | --- | --- |
| CATAGCCGTAAATCG | 13.1 Kd / Kd of best base at the position |  |
| CATACCCGAAAATCG | 1.36 Kd / Kd of best base at the position |  |
| AATAGCCGAAAATCG | 1.22 Kd / Kd of best base at the position |  |
| TATAGCCGAAAATCG | 1.35 Kd / Kd of best base at the position |  |
| CATAGCCGAAACTCG | 2.54 Kd / Kd of best base at the position |  |
| CATCGCCGAAAATCG | 2.02 Kd / Kd of best base at the position |  |
| CATAGCCAAAAATCG | 1.28 Kd / Kd of best base at the position |  |
| CATAGACGAAAATCG | 3.01 Kd / Kd of best base at the position |  |
| CATAGCCGAAAATCC | 1.04 Kd / Kd of best base at the position |  |
| CATAGCCGAAGATCG | 9.46 Kd / Kd of best base at the position |  |
| CATAGCTGAAAATCG | 4.47 Kd / Kd of best base at the position |  |
| CATAGCCGAAATTCG | 1.52 Kd / Kd of best base at the position |  |
| CATAGCCGAAAATTG | 1.35 Kd / Kd of best base at the position |  |
| GATAGCCGAAAATCG | 1.29 Kd / Kd of best base at the position |  |
| CTTAGCCGAAAATCG | 1.14 Kd / Kd of best base at the position |  |
| CATAGCCGAAAAACG | 1.54 Kd / Kd of best base at the position |  |
| CATAGCCGGAAATCG | 7 Kd / Kd of best base at the position |  |
| CATAGCCTAAAATCG | 1.82 Kd / Kd of best base at the position |  |
| CATAGCGGAAAATCG | 16.4 Kd / Kd of best base at the position |  |
| CAGAGCCGAAAATCG | 1.49 Kd / Kd of best base at the position |  |
